PNC inhibitor – blocks assembly of the perinucleolar compartment. 140,000 tested, 3.1% active. PC3M PTB-GFP, PNC prevalence imaging, 16 h; hits give low values. activity change (PNC), negative = inhibition, % at 10 µM;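 active means readout at or below -70, meaning at least 70% loss of cells showing the perinucleolar compartment, a nuclear body marking cancer cells; inconclusive means readout between -30 and a set limit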;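 further: plate controls were DMSO wells for no effect and camptothecin positive control wells for full effect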
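Read-out is percentage of cells bearing a perinucleolar compartment, from automated 20x imaging of fixed, Hoechst-stained PC3M PTB-GFP cells. Cells were seeded 4 h, then exposed 16 h to compound (23 nl of library stock) in duplicate plates.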
HPGD block – blocks human HPGD enzyme activity | P15428 | Potency, µM, for the others: top-dose activity change, negative = inhibition, usual class: inhibitors | AID 894 | purified HPGD, NADH fluorescence kinetic, PGE2 substrate | 150,000 tested, 4.3% active; active means well fitted inhibition curve with a large enough effect, not every such curve was filed as active; inconclusive means small, poorly fitted or top-dose-only effect, or another doubt; inactive means no such curve, though single readings can be large or run the other way; further: potency means the concentration at half of the fitted maximal effect; on the % scale 0 is the no-effect control and ±100 the full control effect
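NADH formation kinetics: reaction with 30 uM PGE2 and 1 mM NAD+ (final), 20 nM enzyme, Tris-HCl pH 8 with Tween 20, after 15 min compound preincubation at room temperature. Fluorescence change, last versus first of five reads.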
ALDH1A1 inh – ALDH1A1 (human) enzyme inhibition; Potency, µM (titrated, usually from 75.3 µM), for inactives: at the highest dose activity, negative = inhibition, usual class: inhibitors; 220,000 tested, 7.3% active; AID 1030; P00352; Purified ALDH1A1, NADH fluorescence, propionaldehyde substrate; active means well fitted inhibition curve with a large enough effect, not every such curve was filed as active; inconclusive means small, poorly fitted or top-dose-only effect, or another doubt; inactive means no such curve, though single readings can be large or run the other way;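 further: potency means the concentration at half of the fitted maximal effect; plate controls were no enzyme wells and a reference inhibitor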
HTT aggregate – reduces HttQ103-GFP aggregates in PC12 cells; AID 1688; 220,000 tested, 1.1% active; Potency, µM (titrated, usually from 46.1 µM), without a hit: top-dose activity change, negative = inhibition, hits mostly inhibitors; PC12 HttQ103-GFP aggregates, Acumen cytometry, 40 h; further: potency means the concentration at half of the fitted maximal effect; on the % scale 0 is the no-effect control and ±100 the full control effect; nearly all actives have a fitted effect of over 60% in size
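Huntingtin Q103 exon 1–GFP aggregates in induced PC12 cells (100 nM tebufenozide) were quantified by cytometry from lysates, with compounds dosed in titration.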
HTT ATP protect – protects HTT-Q103 PC12 cells, measured by ATP. PC12 HTT-Q103 induced, cytoprotection, ATP luminescence, 40 h. Potency, µM (titrated, usually from 56.4 µM), inactives show cytoprotection (ATP increase), most hits filed as activators. 230,000 tested, 0.14% active. AID 1471; further: potency means the concentration at half of the fitted maximal effect; % of control where 0% means no effect; nearly all actives have a fitted effect of over 45% in size
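Huntington model: PC12 line, ecdysone-inducible HTTQ103 exon1–GFP, tebufenozide 100 nM. Test articles in a dose series. Endpoint luminescence from cellular ATP.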
CBFb-RUNX1 inh – inhibitors of human CBF-beta and RUNX1 interaction | Q01196+Q13951 | AlphaScreen CBFb-His/RUNX1-biotin binding, biochemical | Potency, µM (titrated, usually from 59.8 µM), without a hit: at the highest dose activity, negative = inhibition, most hits filed as inhibitors | 230,000 tested, under 10 active | AID 1477; further: % of control where 0% means no effect
Target sequence (Q01196 whole entry, looked up): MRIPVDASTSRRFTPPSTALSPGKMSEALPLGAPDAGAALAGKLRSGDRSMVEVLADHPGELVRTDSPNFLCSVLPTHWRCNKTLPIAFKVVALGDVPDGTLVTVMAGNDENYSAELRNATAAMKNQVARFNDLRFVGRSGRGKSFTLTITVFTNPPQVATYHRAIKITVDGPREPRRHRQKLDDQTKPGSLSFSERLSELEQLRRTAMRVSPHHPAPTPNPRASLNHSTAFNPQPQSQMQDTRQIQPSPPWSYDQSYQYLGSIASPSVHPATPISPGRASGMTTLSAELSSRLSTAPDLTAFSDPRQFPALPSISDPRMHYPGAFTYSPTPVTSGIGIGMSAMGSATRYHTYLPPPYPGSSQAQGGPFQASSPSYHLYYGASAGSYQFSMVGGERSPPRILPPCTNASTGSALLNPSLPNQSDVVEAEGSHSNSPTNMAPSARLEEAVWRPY
Target sequence (Q13951 whole entry, looked up): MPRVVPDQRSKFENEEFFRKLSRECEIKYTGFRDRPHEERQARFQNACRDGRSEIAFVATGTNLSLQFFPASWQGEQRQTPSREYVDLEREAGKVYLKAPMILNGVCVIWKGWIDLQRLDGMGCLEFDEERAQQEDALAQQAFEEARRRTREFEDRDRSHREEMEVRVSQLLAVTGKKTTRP
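His-tagged CBF-beta and biotinylated RUNX1 (30 nM each) were premixed 20 min at room temperature, exposed to compound for 15 min, then given nickel-chelate and streptavidin AlphaScreen beads (50 ng each). After 90 min, AlphaScreen signal was read.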
* hit, by the source's call; ? = inconclusive; nt = no result shown; [ ] = remark or other dose. Most compounds without a hit are left out; they make up all but 11% or so of the library. Unless noted, the call rests on the fitted dose curve; in most records, active means well fitted curve in the direction sought with a large enough effect; inconclusive means small, poorly fitted or top-dose-only effect, or another doubt; inactive means no such curve, though single readings can be large; an effect the other way counts as inactive or inconclusive.

SMILES	PNC inhibitor	HPGD block	ALDH1A1 inh	HTT aggregate	HTT ATP protect	CBFb-RUNX1 inh
COc1cc2[nH]c(=S)n(C3CC3)c(=O)c2cc1OC	nt	nt	28µM*	?	29%[10 µM]	12%
CC(=O)C1=C(O)C(=O)N(CCc2c[nH]c3ccccc23)C1c1ccco1 (configuration not stated)	8	-11%	?	?	?	-7%
COC(=O)C1=C[C@@H](C(=O)OC)[C@@H]2C3=C(C(=O)[C@@]2(C)NC(=O)c2ccccc2)[C@H](C)[C@@H]2C(=O)N(c4ccccc4)C(=O)[C@@H]2[C@@H]3C1	nt	nt	nt	nt	nt	-7%
Cn1ccnc1SCC(=O)Nc1cccc(S(=O)(=O)N2CCCCC2)c1	nt	nt	-1%	-1%	29%[10 µM]	-3%
COc1cccc(/C=N/Nc2nccnc2Cl)c1O	nt	nt	6%	1.3µM*	-86%[10 µM]	?
COc1cccc(C(=O)Oc2c(CN3CCOCC3)cc(Cl)c3cccnc23)c1	7	-5%	8%	11µM*	-93%[10 µM]	?
O=C(c1nc2ccc([N+](=O)[O-])cc2[nH]c1=O)[C@@H](O)c1ccc2c(c1)OCO2	nt	-3%	2%[13.5 µM]	nt	-16%[10 µM]	nt
COc1cc(C)c(CNc2cc(C)cc(C)c2)cc1C	5	-28%	-6%	-4%	10%	-7%
CCn1c(CNc2cccc(Cl)c2)nnc1SCC(=O)OC1CCCCC1	45	28µM*	?	?	28%[10 µM]	3%
COC(=O)C1NN=C(C(=O)c2ccc(Cl)cc2)C1c1ccc(OC)cc1 (configuration not stated)	2	-18%	25µM*	-3%	nt	-1%
O=C(CN1C(=O)CSC1=O)Nc1ccc(F)c(F)c1F	9	-15%	-1%	6%	-14%[10 µM]	10%
Cc1ncc(C[n+]2csc(CCOP(=O)(O)OP(=O)(O)O)c2C)c(N)n1	nt	nt	nt	-2%	?	0%
O=C(NC(Nc1nc2ccc([N+](=O)[O-])cc2s1)(C(F)(F)F)C(F)(F)F)c1ccccc1Cl	-119*	-2%	?	0.32µM*	-61%[10 µM]	-11%
CN1OC2C(=O)N(c3ccccc3)C(=O)C2C1c1ccc(F)cc1 (configuration not stated)	18	nt	8.9µM*	17%	-34%	3%
COc1ccc(C2CC(c3ccccc3)Oc3ccc(OC)cc32)cc1 (configuration not stated)	nt	nt	nt	nt	nt	11%
Cc1ccc(-c2nn3c(C)nnc3s2)cc1NC(=O)c1ccc(OC(C)C)cc1	?	1.1µM*	13µM*	1%	-27%	10%
COc1ccc(C(=O)/C=C2\Sc3ccccc3N2C)cc1	nt	nt	?	-14%[9.22 µM]	-31%[10 µM]	22%
Cc1ccc(-c2cc(C(=O)NC3=NCCS3)c3cc(Br)ccc3n2)o1	-17	2.5µM*	0.11µM*	?	-17%[10 µM]	-14%
COC(=O)[C@H]1[C@H]2C[C@@H]3c4[nH]c5ccccc5c4CCN3C[C@H]2C[C@@H](OC(=O)c2cc(OC)c(OC)c(OC)c2)[C@@H]1OC	nt	nt	nt	-20%	-97%	nt
CC(=O)N[C@@H](C=O)[C@@H](O)[C@H](O)[C@H](O)CO	nt	-8%	6%	nt	-32%	-13%
Cc1ccc(-c2nc(C(Cl)Cl)c3ccccc3n2)cc1	nt	nt	nt	0.89µM*	-80%[10 µM]	5%
CC1CCN(c2c(NCC3CCC(C(=O)N4CCCCC4)CC3)c(=O)c2=O)CC1 (configuration not stated)	11	0.5µM*	-8%	-2%	-8%	1%
CCOc1ccc(S(=O)(=O)NCCSCc2ccco2)cc1	?	-22%	2.8µM*	-6%	4%	1%
Cc1cc(O)c2c(c1O)C(=O)c1c(O)cc(C)c(O)c1C2=O	nt	-14%	-8%	nt	?	-17%
CC(C)=CCC/C(C)=C/CO/N=C1/C[C@@H](O)[C@@H](O)[C@@H]2[C@@H]3C(=O)N([C@@H](C)c4ccccc4)C(=O)[C@H]3CC[C@@H]12	nt	nt	-5%[13.5 µM]	nt	-17%[10 µM]	-6%[13.1 µM]
CCCOCC1CC2(CC(C)(c3csc(N)n3)OC2=O)C(=O)O1 (configuration not stated)	-119*	0%	2%	5%	21%[10 µM]	4%
CC1CC=CC2C1C(=O)N(Cc1ccccc1)C2c1ccc(-c2ccoc2)cc1F (configuration not stated)	nt	nt	nt	nt	nt	-1%
Cc1cc(N2CCC(C)CC2)nc(SCC(=O)c2ccccc2)n1	-119*	-10%	14µM*	?	12%[10 µM]	-1%
